One assay concerns Staphylococcus aureus. To be noted: Concentration 32 ug.mL-1;; ASSAY_TEST Inhibition of Bacterial Growth; detection method Absorption (OD600); MEDIA CAMHB; plate type 384well; NBS; CORNING #3640; time 18 hr.
In another assay the test system is Escherichia coli. The note with it: Concentration 32 ug.mL-1;; ASSAY_TEST Inhibition of Bacterial Growth; detection method Absorption (OD600); MEDIA CAMHB; plate type 384well; NBS; CORNING #3640; time 18 hr.

Each structure is given as a SMILES string. Potency and affinity values are given separately.

Turning to `COc1cccc(NC(=O)Cn2nc3ccc(SCc4ccc(Cl)cc4)nn3c2=O)c1`, the values for the Inhibition with Staphylococcus aureus and in the assay on Escherichia coli were -4.03% and 0.27%, respectively.
As for `O=C(Cn1nc2c(N3CCOCC3)nccn2c1=O)NCc1cccc(C(F)(F)F)c1`, the Inhibition (usually the relative decrease from the control value, in per cent) is 16.25% in the assay on Staphylococcus aureus and -1.74% in the assay on Escherichia coli.
On to `CCc1nnc2c(S(=O)(=O)N(Cc3cc(F)cc(F)c3)c3ccc(F)cc3)cccn12`, for which the Inhibition in the assay with Staphylococcus aureus is given as -5.33%; in the assay on Escherichia coli it was -11.24%.
The corresponding values for `Cc1ccc(S(=O)(=O)Nc2ccc3nnc(-c4ccccc4)n3n2)cc1C` are 8.79% and -2.69%.
With `O=C(CSc1nnc2c(=O)n(Cc3ccc(F)cc3)ccn12)NC1CCCC1`, the Inhibition is reported as 13.37% in the assay on Staphylococcus aureus and -4.53% in the assay on Escherichia coli.
On the same counts, the results for `O=C(Cn1nc2c(N3CCOCC3)nccn2c1=O)NCc1cccs1` are 22.65% and 1.24%.
The corresponding values for `CN(C)C(=O)CSc1nnc2c(=O)n(-c3ccc(F)cc3)ccn12` are 8.32% and 0.14%.
`CC(C)Cn1c(=O)c2sccc2n2c(=O)n(Cc3ccc(Br)cc3)nc12`: the figures for the Inhibition in the assay with Staphylococcus aureus and in the assay with Escherichia coli were 2.7% and -6.62%, respectively.
As for `CCCCc1ccc(NC(=O)Cn2nc3ccc(C(=O)Nc4ccc(OC)cc4)cn3c2=O)cc1`, the Inhibition in the assay on Staphylococcus aureus is recorded as 3.96%; with Escherichia coli it was -4.6%.
The corresponding values for `O=C(CSc1nnc2c(=O)n(-c3ccc(Br)cc3)ccn12)Nc1cc(F)ccc1F` are 11.71% and -2.54%.
`CSc1ccc(CNC(=O)Cn2nc3c(Oc4cccc(C)c4C)nccn3c2=O)cc1`: the Inhibition in the assay on Staphylococcus aureus came to 11.62%; with Escherichia coli it was 2.94%.
The corresponding values for `COC(=O)c1sccc1NC(=O)CSc1nc2ccccc2n2c(C)nnc12` are 17.15% and 5.14%.
Turning to `CCCc1nnc2c(=O)n(CC(=O)Nc3ccc4c(c3)OCCO4)c3ccccc3n12`, the values for the Inhibition in the assay on Staphylococcus aureus and with Escherichia coli were 2.35% and -7.37%, respectively.
On the same counts, the results for `COc1ccc(CNC(=O)CCc2nnc3c4cc(-c5ccc(Cl)cc5)nn4ccn23)cc1OC` are 3.74% and 1.66%.
The corresponding values for `O=C(CSc1nnc2c(=O)n(-c3ccccc3)ccn12)Nc1ccc2c(c1)OCCO2` are 8.84% and -1.03%.
As for `O=c1c2sccc2n2c(=O)n(Cc3ccc(Br)cc3)nc2n1CCc1ccccc1`, the Inhibition with Staphylococcus aureus was -9.4%; with Escherichia coli, -11.48%.
On the same counts, the results for `CSc1cccc(NC(=O)Cn2nc3ccc(SC4CCCCC4)nn3c2=O)c1` are -9.19% and -2.76%.
On the same counts, the results for `CCN(C(=O)Cn1nc2nc(Nc3ccc(F)cc3)ccn2c1=O)c1ccccc1` are 12.68% and -3.17%.
Consider `COc1ccc(NC(=O)CSc2nnc3c(=O)n(-c4ccccc4)ccn23)cc1OC`, for which the Inhibition is listed as 9.52% with Staphylococcus aureus and -7.32% in the assay on Escherichia coli.
The corresponding values for `CCOc1ccc(-c2nc(CSc3nc4ccccc4n4c(C(C)C)nnc34)c(C)o2)cc1` are -10.96% and -11.72%.
The corresponding values for `Cc1ccc(NC(=O)Cn2c(=O)c3nnc(C(C)C)n3c3ccccc32)cc1F` are 13.81% and 1.95%.
`COc1ccc(Cl)cc1NC(=O)CSc1nc2ccccc2n2cnnc12`: the Inhibition in the assay with Staphylococcus aureus stood at 12.82%; in the assay on Escherichia coli, 5.77%.
The corresponding values for `CCOC(=O)c1ccc(NC(=O)Cn2nc3c4cc(-c5ccc(C)c(C)c5)nn4ccn3c2=O)cc1` are 3.76% and -8.53%.
The corresponding values for `COc1ccc(NC(=O)C(C)Sc2nnc3c(=O)n(-c4ccccc4)ccn23)cc1` (stereo unspecified) are 4.59% and 4.26%.
On the same counts, the results for `CC(C)CCn1c(=O)c2sccc2n2c(=O)n(CC(N)=O)nc12` are 1.13% and -3.19%.
For the compound `COc1ccc(CN(c2ccc(F)c(F)c2)S(=O)(=O)c2ccc3nncn3c2)cc1`, the Inhibition with Staphylococcus aureus was -0.97%; in the assay with Escherichia coli it was -4.01%.
On the same counts, the results for `COc1cccc(-n2ccn3c(SCc4cccc(C)c4)nnc3c2=O)c1` are 13.81% and -5.33%.
On the same counts, the results for `COc1ccc(NC(=O)Cn2nc3nc(Nc4ccc(F)cc4)ccn3c2=O)cc1F` are -2.83% and -10.06%.
The corresponding values for `Cc1cccc(Oc2nc3ccccc3n3c(=O)n(CC(=O)NCc4ccco4)nc23)c1C` are 3.87% and -6.2%.
As for `Cc1ccc(-n2ccn3c(=O)n(Cc4ccc(F)cc4)nc3c2=O)cc1C`, the Inhibition is on record as 10.94% in the assay with Staphylococcus aureus and -2.15% in the assay with Escherichia coli.
In the case of `CC(C)c1ccc(N(Cc2ccccc2)S(=O)(=O)c2cccn3cnnc23)cc1`, the Inhibition in the assay with Staphylococcus aureus is reported as 5.98%; in the assay on Escherichia coli it was -8.68%.
On the same counts, the results for `CCOC(=O)c1cccc(NC(=O)CSc2nnc3ccc(C(=O)Nc4cccc(F)c4)cn23)c1` are 5.02% and -5.71%.
For the compound `Cc1ccc(NC(=O)Cn2nc3cc(C)nc(Nc4ccc(F)c(C)c4)n3c2=O)cc1`, the Inhibition in the assay on Staphylococcus aureus came out at 11.03%; in the assay with Escherichia coli, 0.27%.

For the origin of these results see ChEMBL document CHEMBL4513146, “CO-ADD screening of Karazin Kharkiv National University (Ukraine) compounds”.
